# PubChem BioAssay (NCATS)
# Results filed as inconclusive are left out. A call without a number means that no potency is given here. Activity calls are given as the source filed them. Calls come from the whole dose curve; as a rule, active = well fitted cell-killing curve with a large enough effect; inconclusive = small, poorly fitted or top-dose-only effect; inactive = flat fitted curve, though single readings scatter.
# Assay: Cellular viability qHTS for adrenocortical cancer (ACC) cell line NCI-H295R (AID 1963990); note: nearly all actives have a fitted effect of over 60% in size
# Conditions: CellTiter-Glo ATP luminescence, 48 h; series mostly up to 46.1 µM
# Outline: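 Readout: CellTiter-Glo luminescence, 20 min RT. Exposure: 48 h, 37C/5% CO2. Cells: NCI-H295R, ITS-DMEM serum-free. Range: up to 46 uM. Analysis: 4PL fit, IC50 plus efficacy.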
# Potency is the fitted concentration of half-maximal effect.
row,SMILES,Potency
1,C[C@@H]1CC(=O)Nc2cccc(-c3cnn(C(C)(C)C)c3)c2N1,inactive
2,O=C1c2cccc(O)c2C(=O)c2c(O)cccc21,inactive
3,Cc1nnc(C(C)C)n1C1CC2CCC(C1)N2CCC(NC(=O)C1CCC(F)(F)CC1)c1ccccc1 (centres undefined),inactive
4,COc1cccc2c1c(O)c(C(=O)N(C)c1ccc(C(F)(F)F)cc1)c(=O)n2C,inactive
5,CC1=C(/C=C/C(C)=C/C=C/C(C)=C/C=C/C=C(C)/C=C/C=C(C)/C=C/C2=C(C)CCCC2(C)C)C(C)(C)CCC1,inactive
6,CC(C)(C)C(=O)OCOC(=O)[C@@H]1N2C(=O)[C@@H](NC(=O)[C@H](N)c3ccccc3)[C@H]2SC1(C)C,inactive
7,COc1cc(NS(=O)(=O)c2ccc(N)cc2)nc(C)n1,inactive
8,COc1cc(C(=O)NCCCCCC(=O)O)cc(OC)c1OC,inactive
9,Cc1cc2c(C(C)C)c(O)c(O)c(C=O)c2c(O)c1-c1c(C)cc2c(C(C)C)c(O)c(O)c(C=O)c2c1O,8.2 µM (active)
10,C[C@@H](O)[C@H]1C(=O)N2C(C(=O)O)=C(S[C@@H]3CN[C@H](CNS(N)(=O)=O)C3)[C@H](C)[C@H]12,inactive
11,CCCCCCCCCCC(CO)CCCCCCCC (centres undefined),inactive
12,C[C@H](CCC(=O)O)[C@H]1CC[C@H]2[C@@H]3[C@H](O)C[C@@H]4C[C@H](O)CC[C@]4(C)[C@H]3CC[C@]12C,inactive
13,Cc1ccc(S(=O)(=O)Cc2nc(-c3ccc(C(=O)NCc4cccnc4)cc3)oc2C)cc1,0.0501 µM (active)
14,CCCC(CCC)(C(=O)OCC)C(=O)OCC,inactive
15,COc1ccc(CCN(C)CCCN2CCc3cc(OC)c(OC)cc3CC2=O)cc1OC,inactive
16,O=c1oc2c(C3OCCCO3)c(O)ccc2c2c1CNCC2,inactive
17,COc1ccc(-c2cc(=S)ss2)cc1,inactive
18,FC(F)(F)c1ccccc1-n1ccnc1,inactive
19,CCN1CCC[C@H]1CNC(=O)c1c(OC)ccc(Br)c1OC,inactive
20,C[C@@H]1[C@H](O)[C@@H](C)/C=C/C=C/C=C/C=C/C=C/C=C/C=C/[C@H](O[C@@H]2O[C@H](C)[C@@H](O)[C@H](N)[C@@H]2O)C[C@@H]2O[C@](O)(C[C@@H](O)C[C@@H](O)[C@H](O)CC[C@@H](O)C[C@@H](O)CC(=O)O[C@H]1C)C[C@H](O)[C@H]2C(=O)O,inactive
21,O=C1CN(/N=C/c2ccc([N+](=O)[O-])o2)C(=O)N1,18.4 µM (active)
22,Cn1cc(-c2cc(Oc3cc(F)c(NC(=O)C4(C(=O)Nc5ccccc5)CC4)cc3F)ccn2)cn1,28.2 µM (active)
23,O=C(NCCc1c[nH]c2ccccc12)c1cccnc1,inactive
24,Cc1ccc(S(=O)(=O)NC(=O)NC2CCCCCCC2)cc1,inactive
